Screening results deposited in PubChem BioAssay by The Scripps Research Institute Molecular Screening Center.
pPAFAH FP inh – inhibitors of human plasma PAF acetylhydrolase (pPAFAH). Q13093. recombinant pPAFAH, FP-rhodamine probe fluorescence polarization. inhibition, % at 3.39 µM. 330,000 tested, 1.5% active. AID 463082;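 active means inhibition above the mean inhibition across the screen plus 3 SD, cut at about 25% in these data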;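 further: inhibitors block binding of the rhodamine activity-based probe so polarization drops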
Target sequence (Q13093 whole entry, looked up): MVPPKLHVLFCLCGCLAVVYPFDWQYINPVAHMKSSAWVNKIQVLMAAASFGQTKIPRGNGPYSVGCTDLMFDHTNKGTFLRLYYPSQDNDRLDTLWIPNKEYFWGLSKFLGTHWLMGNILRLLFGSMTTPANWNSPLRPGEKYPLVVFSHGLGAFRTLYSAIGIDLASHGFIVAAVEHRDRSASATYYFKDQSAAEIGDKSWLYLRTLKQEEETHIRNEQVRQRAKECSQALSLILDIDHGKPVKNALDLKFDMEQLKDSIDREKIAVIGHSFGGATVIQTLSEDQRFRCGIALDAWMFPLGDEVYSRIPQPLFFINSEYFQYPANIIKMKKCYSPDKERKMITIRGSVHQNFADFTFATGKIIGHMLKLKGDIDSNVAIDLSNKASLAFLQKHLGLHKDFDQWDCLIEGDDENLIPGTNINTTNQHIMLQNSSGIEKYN
PAFAH1B2 FP inh – blocks human PAF acetylhydrolase 1b catalytic subunit 2. recombinant PAFAH1B2, FP-rhodamine activity probe, fluorescence polarization. inhibition, % at 3.39 µM. P68402. 340,000 tested, 1.2% active;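 active means inhibition above the mean of all tested compounds plus 3 SD, cut at about 24% in these data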
Fam108B inh – Fam108B inhibition, counter-screen for RBBP9 inhibitors; 300,000 tested, 0.33% active; AID 1947; recombinant Fam108B, FP-Rh probe fluorescence polarization; inhibition, % at 9.51 µM;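 active means inhibition above the screen mean inhibition plus 3 SD, computed separately per campaign, cut at about 18% in these data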;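 further: inhibitors lower polarization as less probe binds the enzyme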
PME-1 primary – blocks human protein phosphatase methylesterase 1; Q9Y570; recombinant PME-1, FP-Rh probe fluorescence polarization; inhibition, % at 5.9 µM; 320,000 tested, 0.53% active;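 active means inhibition above the campaign mean of all compounds plus 3 SD, cut at about 26% in these data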;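 further: competitive labeling of PME-1 active site by serine hydrolase directed probe; inhibitors block probe labeling so polarization falls and inhibition rises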
PAFAH2 inh – inhibitors of human PAFAH2. recombinant PAFAH2, FP-rhodamine activity probe, fluorescence polarization. inhibition, % at 3.39 µM. Q99487. AID 492956. 340,000 tested, 0.99% active;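 active means inhibition above the mean over all tested compounds plus 3 SD, cut at about 30% in these data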;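 further: inhibitors block probe labeling of enzyme so polarization drops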
PAFAH1B3 FP inh – blocks human PAF acetylhydrolase 1B catalytic subunit 3; Q15102; recombinant PAFAH1B3, FP-rhodamine probe, fluorescence polarization; inhibition, % at 3.39 µM; 340,000 tested, 0.28% active; AID 492972;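 active means inhibition above the screen-wide average of all tested compounds plus 3 SD, cut at about 25% in these data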
Target sequence (Q15102 whole entry, looked up): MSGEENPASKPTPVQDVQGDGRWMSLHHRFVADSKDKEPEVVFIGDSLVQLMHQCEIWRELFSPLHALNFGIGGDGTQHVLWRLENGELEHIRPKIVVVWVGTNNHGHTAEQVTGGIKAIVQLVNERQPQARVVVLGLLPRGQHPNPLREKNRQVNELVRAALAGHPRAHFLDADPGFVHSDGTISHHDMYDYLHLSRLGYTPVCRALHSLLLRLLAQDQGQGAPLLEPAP
PAFAH2 confirm – confirmation of human PAFAH2 inhibitors; inhibition, % at 3.39 µM; 2,300 tested, 65% active; shares compounds with PAFAH2 inh; recombinant PAFAH2, FP-rhodamine activity probe, fluorescence polarization; AID 493030;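 active means mean inhibition over three repeats above a set limit taken from the earlier primary screen, cut at about 30% in these data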;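 further: inhibitor blocks binding of rhodamine activity probe so polarization falls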
Hits are given with their value; - = inactive; . = no result shown. The list is not random: actives were taken first. Their share in the collection is about 2.9%.

SMILES	pPAFAH FP inh	PAFAH1B2 FP inh	Fam108B inh	PME-1 primary	PAFAH2 inh	PAFAH1B3 FP inh	PAFAH2 confirm
CC(=O)c1cccc(NC(=O)COC(=O)c2ccc3c(c2)OCCO3)c1	-	-	-	-	84	-	71
COc1ccc(C(=O)OCC(=O)NC2CC2)cc1S(=O)(=O)N1CCOCC1	-	-	-	-	52	-	39
CC(CCc1ccccc1)NC(=O)COC(=O)c1ccc(NC(N)=O)cc1 (stereo unspecified)	-	-	-	-	67	-	64
COc1cccc(CNC(=O)COC(=O)c2cccc(S(=O)(=O)N3CCN(C(C)=O)CC3)c2)c1	-	-	.	-	-	-	.
CCC(C)[C@H]1CNCCN1CCc1cc(C(F)(F)F)cc(C(F)(F)F)c1 (stereo partly specified)	-	-	-	-	-	-	.
CC(=O)c1ccc(NCC(=O)N2CCN(S(=O)(=O)c3ccccc3)CC2)cc1	-	-	.	-	-	-	.
Cc1cccc(C)c1N1CCN(S(=O)(=O)N(C)C)CC1	-	-	-	-	-	-	.
NC(=O)Nc1ccc(C(=O)OCC(=O)Nc2sccc2C(N)=O)cc1	.	-	.	.	-	-	.
Cc1cc(C(=O)OCC(=O)Nc2ccccc2F)c(C)o1	-	-	-	-	39.3	-	31.6
O=C(NCCC1CCCCN1S(=O)(=O)c1ccccc1)C(=O)NCc1ccccc1 (stereo unspecified)	-	-	-	-	-	-	.
O=C(COC(=O)c1ccccc1C(=O)c1ccccc1)Nc1cccc([N+](=O)[O-])c1	-	-	-	-	89	-	82
CC(=O)Nc1cccc(C(=O)OCC(=O)NNC(=O)c2cccs2)c1	-	-	-	-	-	-	.
CCCc1cc(=O)oc2c3c(cc(OCC(=O)N[C@@H](CSC)C(=O)O)c12)OC(C)(C)CC3	.	-	.	.	34	-	-
Nc1n[nH]c(N)c1N=Nc1cccc(C(F)(F)F)c1	-	-	-	-	-	-	.
CN(C(=O)COC(=O)c1ccc(Cl)c(S(=O)(=O)N2CCCCC2)c1)C1(C#N)CCCCC1	-	-	.	-	30	-	-
COc1ccc(/C=N/Nc2nc(N)cc(Cl)n2)cc1OC	-	-	-	-	-	-	.
CN(C)c1cccc(C(=O)OCC(=O)Nc2ccccc2Cl)c1	-	-	-	-	54	-	50
CCOc1cc(C(=O)OCC(=O)Nc2c(C)cccc2C)ccc1OCC(=O)N1CCOCC1	-	-	-	-	50	-	68
CCC(=O)Nc1ccc(-c2nc3ccccc3c(=O)o2)cc1	.	-	.	.	-	-	.
N[C@@H](Cc1cc(I)c(O)c(I)c1)C(=O)O	-	-	-	-	54	-	-
O=C(OCC(=O)N1CCc2ccccc21)c1ccccc1F	-	-	-	-	56.5	-	53.3
Cc1ccc(C(=O)N/C(=C\c2cn(S(=O)(=O)N(C)C)c3ccccc23)C(=O)NCCCN2CCOCC2)cc1	-	-	-	-	-	-	.
CCOc1ccc(CCNC(=O)C2CC(C)=CCC2C(=O)O)cc1OCC (stereo unspecified)	-	-	-	-	-	-	.
COc1ccc(/C=N/Nc2nc(-c3cccc(S(=O)(=O)N4CCCC4)c3)cs2)cc1OC	-	-	-	-	-	-	.
COC(=O)c1cc(COC(=O)c2ccc(OC)c(S(=O)(=O)N3CCCC3)c2)oc1C	.	-	.	.	41	-	-
SMILES	pPAFAH FP inh	PAFAH1B2 FP inh	Fam108B inh	PME-1 primary	PAFAH2 inh	PAFAH1B3 FP inh	PAFAH2 confirm
CCOc1ncccc1C(=O)OCC(=O)Nc1ccc(C)c(S(=O)(=O)N2CCOCC2)c1	-	-	-	-	75.4	-	75.6
COc1ccc(OC)c(/C=N/NC2=NS(=O)(=O)c3ccccc32)c1	-	-	-	-	-	-	.
Cc1ccc(C(=O)N/N=C\c2ccc(Br)o2)o1	-	-	-	-	-	-	.
Cc1ccc(S(=O)(=O)n2nc(OC(=O)c3c(F)cccc3Cl)cc2N)cc1	-	-	-	-	34	-	-
C#C[C@]1(O)CC[C@H]2[C@@H]3CCc4cc(OC5CCCC5)ccc4[C@H]3CC[C@@]21C	-	-	-	-	53	-	51
Cc1nn(Cc2ccccc2)c(Cl)c1/C=C/C(=O)OCC(=O)NC(C)C(C)C (stereo unspecified)	-	-	-	-	67.3	-	64.1
COc1ccc(C(=O)OCC(=O)NC(C)CCc2ccccc2)cc1OC (stereo unspecified)	-	-	-	-	74	-	71
COc1ccc(C2CC(c3ccccc3)=NN2C(=O)COC(=O)c2cc(S(=O)(=O)N3CCOCC3)ccc2F)cc1 (stereo unspecified)	-	-	-	-	48	-	51
CC(=O)N1CCN(S(=O)(=O)c2cccc(C(=O)OCC(=O)NC(=O)c3cccn3C)c2)CC1	-	-	-	-	35	-	32
CN(CC(=O)Nc1ccc(F)c(F)c1F)C(=O)C1=NN(c2ccccc2)C(=O)CC1	-	-	.	-	-	-	.
O=C(COC(=O)c1ccccc1)Nc1cccc(S(=O)(=O)N2CCCCC2)c1	.	-	.	.	40	-	-
Cn1c(C(O)C(O)c2ccccc2)nc2ccccc21 (stereo unspecified)	-	-	-	-	-	-	.
O=C(Cc1ccc(NC2=NC3CS(=O)(=O)CC3S2)cc1)NCCc1ccccc1 (stereo unspecified)	-	-	-	-	-	-	.
CCCC(C)NC(=O)COC(=O)c1ccccc1SCC(=O)NC(C)CCC (stereo unspecified)	-	-	-	-	39	-	43
COc1cc(C(=O)OCC(=O)Nc2ccc(C(C)=O)cc2)ccc1OCC(=O)N1CCOCC1	-	-	-	-	61	-	58
Cc1ccc(NC(=O)CC2=NC(=O)C(CC(=O)Nc3ccccc3C)S2)cc1 (stereo unspecified)	-	-	-	-	-	-	.
Cc1c(Cl)cnc(NC(=O)COC(=O)c2ccc3c(c2)OCO3)c1Cl	-	-	-	-	50	-	30
C/C(=N\NC(=S)NCC(C)(C)C)c1cc(F)cc(F)c1O	-	-	-	-	33.0	-	-
O=C(CCSCCC(=O)NN=Cc1ccccc1O)NN=Cc1ccccc1O	.	-	.	.	-	-	.
Nc1nnc(CC(=O)N/N=C\c2ccc(-c3cccc(Cl)c3)o2)s1	-	-	-	-	48	-	-
Cc1cc(=O)n2nc(N3CCCC3C(=O)Nc3ccc(C(C)C)cc3)sc2n1 (stereo unspecified)	-	-	-	-	-	-	.
COc1ccc(N(C(=O)Cn2nnc(-c3ccc(F)cc3)n2)C(C)C(=O)NC2CCCC2)cc1OC (stereo unspecified)	-	-	-	-	-	-	.
CC(CCc1ccccc1)NC(=O)COC(=O)c1ccccc1Br (stereo unspecified)	-	-	-	-	-	-	.
CCOc1ccc(NC(=O)COC(=O)c2n[nH]c3ccccc23)cc1	-	-	.	.	62	-	37
Cc1cccc(CNC(=O)C(C)n2nc(C)c3c(C)n(-c4ccccc4)nc3c2=O)c1 (stereo unspecified)	-	-	-	-	-	-	.
